Consider 40 molecules from PubChem BioAssay (Tox21).

Inconclusive results are not listed. Calls of active or inactive are those of the source. The call rests on the fitted dose curve.

A short description of the test: qHTS assay to identify small molecule agonists of the NFkB signaling pathway - cell viability counter screen (AID 1159515). Further: nearly all actives have a fitted effect of over 55% in size. The conditions noted are these: NFkB-bla ME-180 viability, CellTiter-Glo luminescence, 5 h; series mostly up to 61 µM. An excerpt: National Center for Advancing Translational Sciences [NCATS]
NIH Chemical Genomics Center [NCGC]
U.S. Environmental Protection Agency [EPA]
National Institutes of Environmental Health Sciences [NIEHS]
National Toxicology Program [NTP]
U.S. Food and Drug Administration [FDA]
Transcription factors and their stimulated target gene expression play pivotal roles across many cellular processes including responses to environmental stimuli. Proper regulation of associated pathways is critical to maintain cell health and function. Constitutive activation of transcription factor pathways has been implicated in tumors as it may block cellular functions such as apoptosis and lead to invasion and metastasis. One important transcription factor that stimulates gene expression in response to cytokines, UV radiation, and other stimuli is nuclear factor-kappa B (NFkB). To measure activation of the NFkB pathway, the CellSensor NFkB-bla ME-180 cell line (Life Technologies, Carlsbad, CA) that stably expresses beta-lactamase reporter gene under the regulation of a NF-kB response element was used. This assay allows measurement of the NFkB pathway activity induced by compounds in a ME-180 cell line. This system quantitates NF-kB activity using a FRET-based assay system where beta-lactamase expression disrupts FRET, allowing for fluorescent measurement of activity. This cell line has been used to screen the Tox21 10K compound library and to identify compounds that induce the NFkB pathway activity. The cytotoxicity of the Tox21 compound library against the NFkB-bla ME-180 cell line was tested in parallel by measuring cell viability using the CellTiter-Glo assay in the same wells.
Tox21 Assay Protocol Summary:
NFkB-bla ME-180 cells were dispensed at 2,000 cells/6 uL of assay medium per well into black wall/clear-bottom 1536-well plates using a Multidrop Combi (ThermoFisher Scientific, Waltham, MA) dispenser. After the assay plates were incubated at 37 C and 5% CO2 for an overnight, 23 nL of compounds dissolved in DMSO, positive controls or DMSO only was transferred to the assay plate by a Pintool station (Kalypsys, San Diego, CA). The assay plates were incubated at 37 C and 5% CO2 for 5 hr. One uL of LiveBLAzer B/G FRET substrate (Life Technologies) was added using a Flying Reagent Dispenser (Aurora Discovery, San Diego, CA) and the plates were incubated at room temperature for 1.5 hr. Fluorescence intensity (405 nm excitation, 460 nm and 530 nm emissions) was measured using an Envision plate reader (PerkinElmer, Shelton, CT). For cytotoxicity, 3 ul/well of CellTiter-Glo reagent was added into the assay plates using an FRD. After 30 min incubation at room temperature, the luminescence intensity was measured using a ViewLux plate reader (PerkinElmer).
(In general: qHTS replaces the single test concentration by a dilution series.)
As to `CCCCCCO`, the result was inactive.
In the case of `CCCCCCCCCCCCCCCCO`, the outcome was inactive.
`CCNC(=S)NCC`: the molecule was called inactive.
Then `C=CCc1ccc(OC)c(OC)c1`, with “inactive”; and `C=CCCCCCCCCC(=O)O`, with “inactive”; and `C=CC[N+](C)(C)CC=C`, with “inactive”.
As for `Cc1ccc([N+](=O)[O-])cc1S(=O)(=O)O`, the entry is “inactive”; as for `O=C(O)c1ccccc1C(=O)O`, “inactive”.
As for `CC(C)=CCl`, the entry is “inactive”; as for `NCCN1CCNCC1`, “inactive”.
`Nc1nc(N)nc(-c2ccccc2)n1`: the outcome was inactive.
Regarding `O=C1c2ccccc2CCc2ccccc21`, the molecule was classed as inactive.
On to `O=[N+]([O-])c1ccc2nc[nH]c2c1`, for which the result was inactive.
Take `Cc1ccc(S(=O)(=O)N=C=O)cc1`: the call was inactive.
On to `CC(=O)c1ccc(O)cc1`, for which the call was inactive.
For the molecule `Cc1ccc(C(C)C)c(O)c1`, the outcome was inactive.
As for `C[Si]1(C)O[Si](C)(C)O[Si](C)(C)O[Si](C)(C)O1`, the entry is “inactive”.
As for `COCCOC(=O)c1ccccc1C(=O)OCCOC`, the entry is “inactive”; as for `C[C@]12CCC(=O)C=C1CC[C@@H]1[C@@H]2[C@@H](O)C[C@@]2(C)[C@H]1CC[C@]2(O)C(=O)CO`, “inactive”; as for `C=C(C)[C@H]1CC=C(C)C(=O)C1`, “inactive”.
Then `CC(C)c1cccc(C(C)C)c1`, with “inactive”.
Regarding `CC(=O)OCc1ccco1`, the molecule was called inactive.
`O=S(=O)(O)c1ccc(N=Nc2c(O)ccc3cc(S(=O)(=O)O)ccc23)cc1`: the result was inactive.
Consider `COc1ccc(C)cc1N`, for which the outcome was inactive.
Then `CCOCCOCCOCCO`, with “inactive”.
As for `CC1(C)S[C@@H]2[C@H](NC(=O)COc3ccccc3)C(=O)N2[C@H]1C(=O)O`, the entry is “inactive”; as for `CSc1ccc(Cl)cc1`, “inactive”; as for `CN/C(=C\[N+](=O)[O-])NCCSCc1csc(CN(C)C)n1`, “inactive”.
Then `CC(C)OC(=O)COc1ccc(Cl)cc1Cl`, with “inactive”.
Regarding `CCCCCC(=O)O`, the result was inactive.
As for `O=C(OCC1CCC2OC2C1)C1CCC2OC2C1` (stereo not given), the entry is “inactive”; as for `COc1ccc(N)c(C)c1`, “inactive”; as for `CCc1ccccc1CC`, “inactive”.
Then `CC1(C)CC(N)CC(C)(CN)C1` (stereo not given), with “inactive”.
Regarding `c1ccc(Oc2ccccc2)cc1`, the outcome was inactive.
As for `CC(=O)OCCOC(C)=O`, the entry is “inactive”.
Consider `NC(=S)NNC(N)=S`, for which the call was inactive.
Consider `CC(C)(Oc1ccc(CCNC(=O)c2ccc(Cl)cc2)cc1)C(=O)O`, for which the outcome was inactive.
As for `c1ccc2c(c1)Cc1ccccc1-2`, the entry is “inactive”; as for `COc1cc(OC)c(C(=O)CCCN2CCCC2)c(OC)c1`, “inactive”.
